Test results published in ChEMBL document CHEMBL4513216, “Probing the Open Global Health Chemical Diversity Library for Multistage-Active Starting Points for Next-Generation Antimalarials” (ACS Infect Dis, 2020).
The whole screen tested about 65,000 compounds, of which about 2,100 (3.2%) showed an effect of 50% or more. The median lay at about -52%. The list comes from a sample in which strong results are over-represented; it also holds similar structures and randomly drawn compounds.

system: Plasmodium falciparum; assay: Screen against P. falciparum Asexual Blood Stage (ABS), at 5uM; assay type: functional, Dd2; settings: tested at 5 uM

SMILES | INHIBITION
CC(Cn1ccnc1)NCc1ccc2nonc2c1 (stereo not given) | -108%
CN1[C@@H](C(=O)NCC2CC2)C[C@@H]2CN(c3ncccn3)C[C@@H]21 | 13.9%
Cc1noc(C)c1CN1C[C@@H]2C[C@H](C(=O)NCC3CC3)N(C)[C@@H]2C1 | -8.05%
Cn1cccc1C(=O)N1CCN2C[C@H](Oc3cccnc3)C[C@H]2C1 | 30.4%
O=C(c1ccc(-n2ccnc2)nc1)N1CCN2CCCCC2C1 (stereo not given) | -56.6%
O=C(Nc1cccnc1)[C@H]1CN(Cc2nccs2)C[C@H]2OCC[C@@H]12 | -93.3%
CC(Cn1cncn1)NCc1n[nH]c2c1CCCCC2 (stereo not given) | -49.3%
COc1cccc(Nc2nc(-c3ccncc3)nc3c2CNCC3)c1 | 82.2%
CN1CC=C(c2noc(CCC(=O)N3CCc4ccccc4C3)n2)CC1 | -27.1%
O=S(=O)(c1ccccc1)N1C[C@@H]2CCN[C@@H]2C1 | 24.4%
CO[C@@H]1CC[C@H]2[C@H]1OCCN2CC1CCOCC1 | -21.2%
CC(C)N1CCOC(c2ccnc(N(C)C)n2)C1 (stereo not given) | -133%
Cc1cc(C(C)NCCN2CCC(N(C)C)CC2)c(C)s1 (stereo not given) | 81.6%
NCC1Cc2cc(-c3nccc(N4CCC(O)CC4)n3)cc(Cl)c2O1 (stereo not given) | 80.6%
Cc1cc(C[C@@H]2CCC[C@H]2NCc2cc(C)c(O)c(C)c2)on1 | 79.9%
O=C1[C@H]2CN(Cc3ccccc3)C[C@H]2CN1c1cncnc1 | -76.5%
N#Cc1ccc(NC2CCN(c3ncccn3)CC2)cc1Cl | -47.7%
Fc1cccc(C(NCc2ncc[nH]2)c2ccccn2)c1 (stereo not given) | 91.8%
CC(C)Oc1ccc(C(O)CNCc2ccccc2C(F)(F)F)cc1 (stereo not given) | 83.2%
Cc1cc(CN2CC[C@H]3[C@H]2CCN3C)oc1C | 43%
CN(C)[C@@H]1CN(C(=O)Cc2ccsc2)[C@@H]2CCCO[C@H]12 | 32.7%
Cc1nc2c(C)cccc2cc1C(=O)N1CCC2(CCCNC2)C1 (stereo not given) | -31.7%
Cc1cccc(N2CCN(C(=O)CCc3c(C)noc3Cl)CC2)c1 | 86.3%
Cc1cccc(CNC(CN2CCN(C)CC2)c2ccccc2)c1 (stereo not given) | 83.5%
CN(C)C(=O)[C@H]1CC[C@@H]2[C@@H](CCN2Cc2ccccn2)O1 | -43.5%
CC(=O)NC(C)C(=O)NCc1ccc(N2CCNC(=O)C2)cc1 (stereo not given) | -4.19%
CNc1ncccc1C(=O)N1CCC2(CCN(C)C2)CC1 | -89.3%

SMILES | INHIBITION
COc1ccc(CCN)cc1-c1ccc(O)cc1 | 85.6%
O=C(c1cscn1)N1CCN2C[C@H](OCc3cccnc3)C[C@H]2C1 | -55.9%
O=C(NCCOc1cccc(Cl)c1Cl)N1CCC2(CC1)OCCO2 | -68.2%
CC(C)(C)n1cc(C2=CCN(CCc3ccccc3)CC2)cn1 | 68%
CCN1C[C@H]2CCN(Cc3ccncc3)C(=O)[C@@H]2C1 | -66.4%
COCC1COCCC12CCN(C(=O)Cc1cccc(OC)c1)CC2 (stereo not given) | -3.52%
CC(Cn1cccn1)NCC(=O)N(C)Cc1ccsc1 (stereo not given) | -27.7%
Cc1cnn(CC(C)NCc2cc(C#N)ccc2F)c1 (stereo not given) | -49.9%
COc1ccccc1N1CCC(CNCc2ccc(C#N)cc2)C1 (stereo not given) | 94.1%
Cn1ccnc1CN1CC2(CCN(Cc3ccncc3)C2)C1 | -45.8%
CCOCC(O)CN1CCN(C(=O)Cc2cccc(Cl)c2)CC1 (stereo not given) | -87.1%
CC(O)CN1CCC(CNCc2cccc(Br)c2)CC1 (stereo not given) | 87.8%
Cc1cc(N2CCCN3CCC[C@H]3C2)n2nc(C)c(C)c2n1 | 9.89%
Cc1cc(CNC2(c3ccccc3)CCCCC2)on1 | 9.53%
CC(C)c1nc(N2CCN3CCCC3C2)c2cnn(C)c2n1 (stereo not given) | 12.9%
CNc1ncccc1CN1CCN2CCN(C)CC2C1 (stereo not given) | -92.1%
CC1(C)CC(N(Cc2cccnc2)Cc2cccc(F)c2)CC(C)(C)N1 | 76.6%
Cc1cc2c(c(-c3c[nH]c(C)n3)c1)OC(CN)C2 (stereo not given) | 80.1%
CCCN1CCN(C(=O)Cc2nc(-c3ccco3)oc2C)CC1 | -36.9%
FC(F)(F)c1cccc(C2(CNCc3cc[nH]c3)CCOCC2)c1 | 75.1%
FC1(F)CCNCC12CCN(c1ncccn1)C2 (stereo not given) | 19.8%
FC(F)(F)c1ccccc1CCC1CCCN(Cc2cscn2)C1 (stereo not given) | 79.6%
O=C(N1CCCC1)N1C[C@@H]2CCNC[C@@H]21 | -67.9%
Cc1cc(C)nc(-n2nc(C)c3c2NC(=O)CSC3c2cnn(C)c2)n1 (stereo not given) | -48.5%
O=C(NCc1ccccn1)[C@@]12CCO[C@@H]1CCN(C1CCCC1)C2 | -21.2%
CCN1CCCC1CN(CCN(C)C)S(=O)(=O)c1ccccc1C#N (stereo not given) | 79.6%
COc1cc(CN2CCCC(Nc3cccc(F)c3)C2)cc(Cl)c1O (stereo not given) | 91.7%

SMILES | INHIBITION
COc1cc(C2SCC(=O)Nc3[nH]ncc32)c(OC)c2c1OCO2 (stereo not given) | -118%
O=S(=O)(c1cccc(Cl)c1)N1C[C@@H]2CCN[C@@H]2C1 | 88.1%
c1ccc(N2CCC3(COCCN(Cc4cccs4)C3)C2)nc1 (stereo not given) | 37.5%
Cc1cc2nc(-c3cn(C4CCNCC4)nn3)[nH]c2cc1C | 87.5%
COCCN1CCN(c2cc(OC)ncn2)Cc2ccc(C)nc21 | -102%
O=C(C1CCC1)N1CCO[C@@H]2CNC[C@@H]21 | -39.2%
O=C(NCCc1c[nH]cn1)c1ccccc1C1CCNC1 (stereo not given) | -101%
Cc1cnc(Nc2cccc(C3CCCN3Cc3cn(C)nc3C)n2)s1 (stereo not given) | 89.8%
CC1CCCCN1C(=O)c1coc(COc2cccc3cnccc23)n1 (stereo not given) | 86.5%
O=C(C1CCCC1)N1CCO[C@@H]2CNC[C@@H]21 | 8.33%
CN(Cc1cccc(F)c1)C(=O)CN1CCCC1CCc1ccccc1 (stereo not given) | 75%
CC(C)c1ccc(CN2C(=O)C3(CCNCC3)Nc3ccccc32)cc1 | 82%
CCN(C(C)c1cccc(O)c1)S(=O)(=O)c1cccnc1 (stereo not given) | 76.6%
CN1CCN(Cc2ccc(F)cc2)Cc2cccnc21 | -5.74%
CC(C)c1nccc([C@@H]2C[C@@H]3CCN(Cc4ccoc4)C[C@H]3O2)n1 | -35%
Cc1cc(CN2CC[C@]3(C[C@@H](OCC(=O)N(C)C)CO3)C2)no1 | -93%
CCNC(=O)[C@H]1CN(Cc2ccccc2)C[C@@H]1C(=O)c1ccccc1 | -76.3%
Cc1noc(C)c1CN1CC[C@H]2C[C@@H](c3ccncn3)O[C@@H]2C1 | -98.1%
c1cncc(CN2CCO[C@@H]3CN(Cc4ccoc4)CC[C@@H]3C2)c1 | 30.1%
CN(C)CCN(Cc1cccnc1)C(=O)c1ccn(-c2ccccc2)n1 | 87.4%
CCN(CC)C(CNC(=O)c1c(C)noc1C(C)C)c1ccsc1 (stereo not given) | 78.7%
Cc1cc(CN2C[C@H]3CCC[C@@]3(COCc3csc(C)n3)C2)no1 | 14.2%
Cc1cccc(CN2C[C@@H]3CCCO[C@@H]3[C@H](NS(C)(=O)=O)C2)n1 | -63.9%
c1ccc(OCC2C[C@@H]3[C@@H](C2)OCCN3CC2CCOCC2)nc1 (stereo not given in full) | -60.7%
CC(C)(C)c1cn(C[C@H]2CC3CCN2C[C@@H]3C(=O)NC2CC2)nn1 (stereo not given in full) | -148%
Cc1nn(CCNC(C)Cn2cncn2)c(C)c1Cl (stereo not given) | -44.7%
CCNC(=O)CCC(=O)NC(C)Cc1ccccc1Br (stereo not given) | -67.5%

SMILES | INHIBITION
COc1ccccc1C1SCC(=O)Nc2n[nH]cc21 (stereo not given) | -117%
Cc1ccc2nc(C)cc(C(=O)N[C@H]3COC[C@@H]3N3CCOCC3)c2c1 | -169%
Cn1ccnc1CN1CCN2C[C@H](Oc3cncnc3)C[C@H]2C1 | -70.4%
Cc1ccc(CC(=O)N2CCCN(Cc3nccn3C)CC2)cn1 | -72.4%
O=C1CC2(CCN(CC3CC3)C2)CN1c1cccnc1 (stereo not given) | -58.5%
Cc1nc(=O)c(CC(=O)N2C[C@H]3CC[C@@H](C2)N(CC2CCC2)C3)c(C)[nH]1 | -89.5%
Cc1cccc(CN2C(=O)C[C@H]3[C@@H]2CCN3Cc2cccs2)n1 | -76.6%
CN1CCCC1c1cccc(Cc2ccc(F)cc2)n1 (stereo not given) | 62.1%
Cc1ccc(N2CCO[C@H]3CN(Cc4nccs4)C[C@H]32)nn1 | -168%
Fc1ccc2[nH]c(C3CCCN3Cc3c[nH]cn3)nc2c1 (stereo not given) | 81%
CCC(CNC1CCN(C(=O)N(C)C)CC1)Oc1ccccc1C (stereo not given) | 73.2%
O=C1CC2(CCN(Cc3cccnc3)C2)CN1c1cncnc1 (stereo not given) | -101%
Cn1ccnc1CN1CCCC(CCc2ccc(F)c(F)c2)C1 (stereo not given) | 74.5%
CC(C)C1CN(c2cccc(C#N)n2)CCCN1CC1CC1 (stereo not given) | 84.3%
Cc1noc(C)c1CN1CCOC2(CCCN(c3nccs3)C2)C1 (stereo not given) | -36.8%
CC1CCN(CCNCc2cc(-c3ccccc3)cn3nnnc23)CC1 | 70.1%
Fc1cnc(N2CC3(CCN(CC4CC4)C3)C2)nc1 | -62.7%
CCc1ccccc1OCCNCCc1c[nH]cn1 | 71.2%
CCCn1ncc(CN2CCCC(C(=O)c3ccc(SC)cc3)C2)c1C (stereo not given) | 65.8%
CC(C)NC(=O)[C@@H]1C[C@H]2NCC[C@H]2O1 | -104%
CC(Cn1cccn1)NCc1csc2c1CCCC2 (stereo not given) | 39.2%
Cc1ccc(-n2cnnn2)cc1NCC(=O)Nc1ccccc1Cl | 79.3%
O=C1CSC(c2ccc(O)cc2)c2sccc2N1 (stereo not given) | -74.5%
CCC(NCc1ccccc1Cl)c1ccccc1OCC(=O)NC (stereo not given) | 74.7%
